NS1 function inh: inhibitors of influenza NS1 protein function | Potency, µM (highest dose often 46.1 µM), for the others: at the highest dose activity, positive = more growth | actives 0.4% (n = 270,000) | AID 2326; calls by dose curve; also: potency is read from the fitted curve at half-maximal effect; actives are rising curves; nearly all actives have a fitted effect of over 50% in size
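In this qHTS, NS1 from influenza A is expressed in budding yeast, where it slows growth. Cells are switched from glucose to 2% galactose medium (pH 6.0, -URA), treated with compound, and growth recovery is read at OD600.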
Pf growth 48h: P. falciparum growth inhibition at 48 hours (one generation) | Potency, µM (doses to about 28.7 µM), without a hit: at the highest dose activity change, negative = inhibition, actives largely listed as inhibitors | AID 504832 | P. falciparum luciferase growth in erythrocytes, 48 h | actives 5.9% (n = 310,000); also: potency is read from the fitted curve at half-maximal effect; % is scaled to controls: 0 for no effect and ±100 for the full control effect
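Read-out is firefly luciferase luminescence from an integrated reporter in P. falciparum, so falling signal marks reduced parasite growth. Infected erythrocytes were at 2% hematocrit and 0.1% parasitemia (final) in Albumax-supplemented RPMI 1640.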
Cycloheximide cs: counter-screen for Shiga toxin inhibitors: cycloheximide protein synthesis inhibition; cell reporter, cycloheximide protein synthesis inhibition counterscreen; max response, %; actives 12% (n = 300,000); in the data active = max response mostly above about 13%, no sharp cut-off; inactive = mostly below about 14%; also: read at 38.3 µM for the half of the compounds with a filed dose; 0% is about no effect
Pf growth 96h: P. falciparum growth inhibition at 96 hour, primary screen for plastid delayed-death inhibitors; Potency, µM (series often up to 28.7 µM), without a hit: at the top dose activity change, negative = inhibition, most hits filed as inhibitors; actives 6.9% (n = 320,000); P. falciparum luciferase reporter growth, 96 h; also: potency is read from the fitted curve at half-maximal effect; % is scaled to controls: 0 for no effect and ±100 for the full control effect
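P. falciparum expressing integrated firefly luciferase grown in erythrocytes (2% hematocrit, 0.05% parasitemia final) with compounds for 96 hours at 37 C, 5% CO2. Growth inhibition read as loss of luminescence after adding luciferase detection reagent.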
Shiga toxin inh: inhibitors of Shiga toxin in Vero cells; Vero cells, Shiga toxin protein synthesis inhibition reporter; inhibition, % at 38.7 µM; actives 9.2% (n = 290,000); in the data active = inhibition mostly above about 28%, no sharp cut-off; inactive = mostly below about 43%; also: 0% is about no effect
The depositor's hits bear a star; u = inconclusive; x = no result given; + = active, no number; [ ] = remark or other dose. Shown are actives, neighbours in structure and some others; about 21% of the full set was active somewhere. Unless noted, calls follow the shape of the dose curve; as a rule, active = well fitted inhibition curve with a large enough effect; inconclusive = small, poorly fitted or top-dose-only effect, or another doubt; inactive = no such curve, though single readings can be large or run the other way.

SMILES | NS1 function inh | Pf growth 48h | Cycloheximide cs | Pf growth 96h | Shiga toxin inh
CCCc1cc2c(cc1NC(=O)c1ccccc1Cl)OCO2 | -22% | -25% | 5 | u | 19
Cc1c(C(=O)NCc2ccc3c(c2)OCO3)oc2ccc(S(=O)(=O)N3CCCCCC3)cc12 | -32% | 13µM* | -3 | u | -12
Cc1ccc(NC(=O)NCCN2CCN(C(=O)Nc3ccc(C)cc3)CC2)cc1 | -1% | u | -5 | u | -6
O=C(Cc1ccccc1[N+](=O)[O-])NNC(=O)c1cccs1 | x | 8% | x | 0% | x
CN(CC(=O)N1CCN(Cc2ccccc2)CC1)S(=O)(=O)c1ccc(F)cc1 | -12% | 4% | 1 | 12µM* | 2
O=C(Cn1nnc(-c2ccccc2F)n1)N1CCCCC1 | -8% | 149% | 35* | 7% | 50*
COc1ccc(CCNC(=O)Cn2c(=O)[nH]c3ccsc3c2=O)cc1OC | x | 12µM* | -5 | 6% | -12
COc1cccc(C(=O)OCCN2CCCCC2)c1 | 12% | 8% | 24 | 5% | 31
CSc1ccccc1C(=O)Nc1cc(C)ccc1C | 0% | -4% | -2 | u | -11
COc1ccc(C(=O)NCCN2CCCC2)cc1 | 12% | 14% | 0 | 14% | -13
Cc1cccc(C(=O)Nc2ccccc2SCC(=O)Nc2ccc(C)c(Cl)c2)c1 | -1% | 10% | 22* | 19% | 17
Cc1cc2oc(=O)cc(CN3CCN(S(=O)(=O)c4cccs4)CC3)c2cc1C | 7% | u | -3 | 7.4µM* | -2
O=C(c1ccc(-c2ccccc2)c(F)c1)C1CCCN(C(=O)c2cncs2)C1 (configuration not stated) | -53% | u | -2 | 13µM* | 35
O=C(Nc1nc2ccccc2[nH]1)c1cccc([N+](=O)[O-])c1 | 0% | 0% | 47* | 8% | 58*
CC1(C)c2ssc(=S)c2-c2ccccc2N1C(=O)c1ccco1 | 7% | u | 1 | 1µM* | 2
COc1cccc(/C=C(\CC(=O)O)c2nc3ccccc3s2)c1 | x | 6% | 10 | 25% | 29
Cc1cc(C)cc(N(CCC#N)C(=O)COC(=O)CNC(=O)c2sc3ccccc3c2Cl)c1 | x | 25% | x | -3% | x
CCOC(=O)Cc1csc(NC(=O)/C=C/c2ccc(Br)o2)n1 | -42% | 77% | 27 | u | 34
Cc1ccc(Cl)cc1NC(=O)CN1C(=O)NC2(CCCCCC2)C1=O | x | -14% | x | 0% | x
COc1ccc(CC(=O)Nc2ccc(C(=O)Nc3ccccc3C(=O)O)cc2)cc1OC | -1% | 6% | 23* | u | -16
CCOC(=O)CC(=O)CSc1nc2c(cc1C#N)CCCCC2 | 11% | 6% | 46* | u | 84*
CCC(C)[C@H](NC(=O)NCCCOC(C)C)C(=O)OC (some centres not stated) | 3% | -25% | -1 | 12µM* | 1
O=C(Nc1nc2ccccc2[nH]1)c1cccc(Br)c1 | -14% | -19% | 20* | -53% | 82*
Cc1ccc2c(c1)nnn2C1CCN(CC(=O)Nc2ccc3c(c2)OCCO3)CC1 | -17% | -28% | 26* | -11% | 22
Cc1cc(C)c2c(C)c(C(=O)Nc3c(C)n(C)n(-c4ccccc4)c3=O)oc2c1 | -10% | -2% | -4 | -18% | -9
SMILES | NS1 function inh | Pf growth 48h | Cycloheximide cs | Pf growth 96h | Shiga toxin inh
COc1ccc(CNC(=O)C2CCN(S(=O)(=O)c3ccc4c(c3)NC(=O)C(C)S4)CC2)cc1 (configuration not stated) | 2% | u | -2 | u | 18
CC(=O)Nc1ccc(SCCC2CCCCN2C)cc1 (configuration not stated) | 3% | -3% | -2 | 1% | -5
CC(C)c1ccccc1OCC(=O)Nc1cc(S(=O)(=O)N2CCOCC2)ccc1N1CCCC1 | x | 5.2µM* | x | u | x
COc1ccc(CSc2nnnn2Cc2ccccc2)cc1OC | -9% | -6% | 19 | 31% | 2
CCOC(=O)N1CCN(c2ccc(C(=O)c3ccccc3)cc2F)CC1 | -17% | 33% | 29* | 59% | 77*
N#Cc1cc2sc3nnc(-c4ccncc4)n3c2cc1C#N | -4% | 13µM* | -1 | u | -11
O=C(Nc1cccc(F)c1)N1CCC(c2ccccc2)CC1 | -10% | u | 41* | -15% | 74*
O=C(c1ccncc1)c1nccn1-c1ccccn1 | 1% | -6% | -10 | 13µM* | -12
CC(C)C[C@@H](C(=O)NC1CCN(Cc2ccccc2)CC1)N1C(=O)N2CCc3c([nH]c4ccccc34)[C@@]2(C)C1=O | -6% | u | -3 | u | 9
Cc1ccc2nc3c(cc(C(=O)NCC4CCCO4)c(=N)n3CC3CCCO3)c(=O)n2c1 (configuration not stated) | 12% | 45% | -3 | 54% | -5
Cc1ccc(Sc2c(C)nn(C(=O)c3cccc(S(=O)(=O)N4CCOCC4)c3)c2C)cc1 | -7% | 9% | 11 | x | -25
Cc1ccc(-c2nnc(Nc3ccc(CC(N)=O)cc3)c3ccccc23)cc1S(N)(=O)=O | 0% | 0%[0.00184 µM] | -1 | 39% | -6
COc1ccc2oc(C)c(C(=O)NN)c2c1 | 0% | 14% | -3 | x | -4
COC(=O)c1ccc(NC(=O)CCN2CCOCC2)cc1 | 8% | u | -1 | 30% | -15
CCc1cccc(NC(=O)c2sc3nc4n(c(=O)c3c2C)CCC4)c1 | -5% | 42% | 28* | u | 73*
Cc1ccc(NC(=O)CN2C(=O)NC(C)(c3ccc(Cl)cc3)C2=O)cc1 (configuration not stated) | 3% | 3% | -5 | 18% | 20
CCCCN1C(N)=NC[C@@H]1Cc1ccc(O)cc1 | 7% | 10µM* | -1 | 4.1µM* | 2
O=C(Cn1c(C(=O)NCc2ccco2)cc2sccc21)c1ccccc1 | -35% | u | 24* | -12% | -3
C/C=C/Cn1c(SCCCc2ccccc2)nc2c1c(=O)[nH]c(=O)n2C | -74% | u | -2 | 0.93µM* | -6
O=C(CSc1nc2ccccc2c(=O)n1Cc1ccco1)N1CCCCCC1 | -23% | 5.2µM* | 17* | 31% | 20
NS(=O)(=O)c1ccc(NC(=O)C2Cc3ccccc3CN2C(=O)c2ccco2)cc1 (configuration not stated) | 10% | -3% | -6 | -26% | 15
